Screening results: PubChem, National Center for Advancing Translational Sciences (NCATS)
A selection: hits, their analogues and other compounds. The true share with any hit is near 0.64%.
RECQ1 helicase: inhibitors of human RECQ1 DNA helicase; RECQ1 DNA unwinding, red fluorescence kinetic read; Potency, µM (highest dose often 57.3 µM), for the others: top-dose activity, negative = inhibition, usual class: inhibitors; hit rate 0.54% among 240,000;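 further: plate controls were vehicle for no effect and no enzyme for full effect; nearly all actives have a fitted effect of over 30% in size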
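50 nM RECQ1T1 preincubated 15 min with compound in Tris pH 8.0 buffer with MgCl2, DTT, Tween-20 and 2.5 ug/ml poly(dI-dC); started with 200 nM TAMRA/BHQ-2 forked duplex and 2 mM ATP. Unwinding read as fluorescence (525/598 nm), two reads 2 h apart.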
BLM helicase inh: Bloom syndrome helicase (human) inhibition. recombinant BLM DNA unwinding, fluorescence dequenching. hit rate 0.2% among 350,000. P54132. AID 2528. Potency, µM (titrated, usually from 56.1 µM), without a hit: at the highest dose activity change, negative = inhibition, most hits filed as inhibitors;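 further: plate controls were vehicle for no effect and no enzyme for full effect; nearly all actives have a fitted effect of over 35% in size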
TRb SRC2 PPI: TRbeta-SRC2 interaction inhibition; P10828; hit rate 0.065% among 280,000; Potency, µM (top dose mostly 106 µM), without a hit: at the highest dose activity change, negative = inhibition, hits mostly inhibitors; TRbeta-SRC2 peptide binding, fluorescence polarization; receptor liganded with 1 µM T3;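 further: plate controls were bound peptide for no effect and peptide without receptor for full effect; nearly all actives have a fitted effect of over 50% in size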
Target sequence (P10828 whole entry, looked up): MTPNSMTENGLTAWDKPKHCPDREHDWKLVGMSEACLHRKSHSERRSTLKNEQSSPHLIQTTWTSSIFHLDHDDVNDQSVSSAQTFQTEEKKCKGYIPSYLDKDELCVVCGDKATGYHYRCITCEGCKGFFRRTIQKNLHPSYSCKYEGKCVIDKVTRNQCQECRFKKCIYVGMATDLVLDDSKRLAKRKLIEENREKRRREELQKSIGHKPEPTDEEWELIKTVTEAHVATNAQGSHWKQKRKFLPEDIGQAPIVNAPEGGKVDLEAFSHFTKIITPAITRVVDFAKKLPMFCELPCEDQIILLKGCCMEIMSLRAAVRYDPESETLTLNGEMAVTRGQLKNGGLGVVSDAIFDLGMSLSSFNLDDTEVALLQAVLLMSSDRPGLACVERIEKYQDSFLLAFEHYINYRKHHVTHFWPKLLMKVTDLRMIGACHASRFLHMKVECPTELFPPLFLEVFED
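Quantitative HTS by FP: 0.6 uM TRb LBD, 20 nM labeled SRC2 20-mer, 1 uM T3, 5% DMSO; 5 hr ambient incubation; % activity per concentration and potencies from concentration series.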
TR SRC2 fluor cs: alters Texas Red total fluorescence, flagging assay interference; AID 1479; TRb/SRC2 Texas Red total fluorescence interference; Potency, µM (doses to about 106 µM), for the others: at the top dose fluorescence change, negative = quenching; hit rate 0.29% among 280,000; active means well fitted curve in either direction with a large enough effect; inconclusive means small, poorly fitted or top-dose-only effect
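Human TRβ ligand-binding domain (0.6 uM) and Texas Red SRC2 peptide (20 nM) in Tris buffer with 1 uM T3 and 5% DMSO were incubated with pinned compound for 5 hr at ambient temperature. Total fluorescence was computed as S + 2P (555/632 nm).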
The depositor's hits bear a star; i = inactive; ? = inconclusive; · = no result given; [ ] = another dose, or the depositor's remark. Unless noted, the call rests on the fitted dose curve; in most records, active means well fitted curve in the direction sought with a large enough effect; inconclusive means small, poorly fitted or top-dose-only effect, or another doubt; inactive means no such curve, though single readings can be large; an effect the other way counts as inactive or inconclusive. Unless noted, on the % scale 0 is the no-effect control and ±100 the full control effect; potency means the concentration at half of the fitted maximal effect.

SMILES	RECQ1 helicase	BLM helicase inh	TRb SRC2 PPI	TR SRC2 fluor cs
COc1ccc(CNC(=O)COC(=O)c2cc(-c3ccco3)nc3ccccc23)cc1	11.2µM*	-22.7%	-7.1%	?
CC(C)C[C@@H](CN(C)N=O)N(C[C@H](Cc1ccccc1)N(CCc1ccccc1)N=O)N=O	3.98µM*	-6.3%	3.6%	-2.2%
O=C(O)CC(C(=O)O)N1C(=O)/C(=C/C=C/c2ccco2)SC1=S (centres undefined)	3.98µM*	107.2%	0.6%	?
Nc1ccc(C(=O)OCC(=O)N2CCN(C(=O)c3ccco3)CC2)cc1[N+](=O)[O-]	-7.2%	3.7%	-12.1%	0.159µM*[quencher]
COc1ccc(NC(=O)c2cc3c(s2)-c2c(C)cccc2OC3)cc1Cl	·	-18.6%	1.7%	-20.5%
CC1(C)Cc2c(c(-c3ccco3)[nH]c(=O)c2C#N)CS1	31.6µM*	-1.7%	44.7µM*	?
Cc1cccc(N(CC(=O)NCCSCc2cccc(Cl)c2)S(=O)(=O)c2ccccc2)c1C	·	-8.4%	7.9%	-3.0%
COCc1cc(C)nc(SCC(=O)c2ccc(O)c(O)c2)c1C#N	25.1µM*	-3.7%	5.0%	-0.7%
O=C(N/N=C/c1ccncc1)c1cccc(NC(=O)c2ccc(Cl)cc2)c1	-7.1%	2.6%	-1.5%	?
COc1ccc(NC(=O)Cn2c(=O)n(Cc3ccc4c(c3)OCO4)c(=O)c3ccc(C(=O)NC4CCCCC4)cc32)cc1	·	-4.4%	-2.8%	-0.5%
Cc1ccccc1NC1=C/C(=N\S(=O)(=O)c2cccs2)c2ccccc2C1=O	-4.4%	20µM*	-22.1%	-3.3%
Cc1c(C(=O)N/N=C/c2cccs2)nc2ccccn12	-6.7%	5.1%	-20.8%[53 µM]	178µM*[quencher]
O=C(N/C=C/c1ccco1)OCc1ccccc1	-11.7%	-14.0%	0.4%	-1.9%
Cc1cccc(OCc2cc(=O)n3c(-c4ccccc4)csc3n2)c1C	·	-8.3%	-0.9%	-0.8%
CSc1ccc(CCNC(=O)c2ccc(-n3c(C)cc4c3CCC(C)C4)cc2)cc1 (centres undefined)	·	-3.6%	-10.9%	22.4µM*[quencher]
COC1=C(OC)C(=O)c2ccccc2C1=O	-11.0%	·	1.4%	-2.4%
CCCCn1c(NC(=O)c2ccccc2)c(C#N)c2nc3ccccc3nc21	3.55µM*	1.58µM*	8.3%	-9.0%
CC1CCC2C(=O)N3C(CCC(C)C3c3ccc(-c4ccco4)cc3)C(=O)N2C1c1ccc(-c2ccco2)cc1 (centres undefined)	2.51µM*	3.55µM*	9.1%[11.2 µM]	-10.3%[11.2 µM]
O=C1c2ccccc2-c2onc3ccc(NCCCn4ccnc4)c1c23	28.2µM*	35.5µM*	15.8µM*	44.7µM*[fluorescent]
O=c1n(Cc2ccc([N+](=O)[O-])cc2)c2ccccc2c2nc(-c3ccccc3)nn12	·	-0.9%	-21.3%	100µM*[quencher]
O=C1S/C(=C\C=C\c2ccco2)C(=O)N1c1ccc(O)cc1	4.2%	25.1µM*	-5.8%	0.4%
C[C@H]1C=CC(=O)C[C@H]1c1c(F)cccc1Cl	i	3.7%	1.9%	-2.9%
Cc1ccc2c(c1)-c1c(c(C(=O)N3CCN(c4cc(Cl)ccc4C)CC3)nn1C)CS2	·	-4.0%	0.2%	-0.6%
COc1cc2cc(CNc3ccccc3)c(=O)n(CC(=O)Nc3ccccc3)c2cc1OC	·	-0.3%	3.3%	-1.9%
O=C(COc1ccccc1[N+](=O)[O-])N/N=C/c1ccc(OC(=O)c2ccco2)cc1	-7.4%	-7.6%	-11.4%	282µM*[quencher]
SMILES	RECQ1 helicase	BLM helicase inh	TRb SRC2 PPI	TR SRC2 fluor cs
Cc1ccccc1Nc1c(-c2cc(Br)ccc2F)nc2ccccn12	·	-3.4%	-3.6%	3.16µM*[quencher]
COC(CC(=O)NNC(=S)Nc1ccc(Cl)cc1)OC	-2.5%	0.6%	6.5%	2.9%
CCN(c1ccccc1)S(=O)(=O)c1ccc(NC(=O)c2nc(S(C)(=O)=O)ncc2Cl)cc1	·	-5.2%	-8.7%	1.78µM*[quencher]
CC(C)C[C@@H](CC(=O)N[C@@H](CCC(=O)O)CC(=O)O)NC(=O)[C@@H]1CCCC[C@H]1NC(=O)C[C@H](CCCN)NC(=O)C[C@H](Cc1ccccc1)NC(=O)[C@@H]1CNCC[C@H]1N	-10.6%	5.7%	-1.2%	-3.3%
CCCCC/C=C\C/C=C\CCCCCCCCCC(=O)NCCCC(=O)O	0.1%	0.5%	0.1%	-0.9%
CC(/C=C/c1ccco1)=N\NC(=O)c1cc(C)[nH]n1	31.6µM*	-23.7%	-5.2%	-2.0%
COc1ccc(CNC(=O)c2cnc3sc(N4CCOCC4)nn3c2=O)cc1	·	-6.8%	-8.9%	501µM*[quencher]
Cc1ccsc1C(=O)OCC(=O)NCc1ccco1	i	-9.4%	-9.0%	0.8%
O=C(CCS(=O)(=O)c1ccc(Br)s1)Nc1c(F)cccc1F	·	-1.7%	?	398µM*[quencher]
Cc1c(C(=O)Nc2ccc(-c3nc4cc(Cl)ccc4o3)cc2)oc2ccccc12	·	-14.3%	-10.4%	112µM*[quencher]
Cc1noc(Cn2c(=O)c3ccccc3n(CC(=O)Nc3cc(Cl)ccc3C)c2=O)n1	·	-1.6%	0.6%	0.8%
COc1ccc(C(=O)NNC(=O)c2ccc(S(=O)(=O)N3CCCCC3)cc2)cc1	-8.9%	-1.5%	-12.3%	-0.8%
Cc1sc2ncn(CC(=O)N(C)c3cccc(C(F)(F)F)c3)c(=O)c2c1S(=O)(=O)N1CCN(c2ncccn2)CC1	·	-8.8%	-24.9%[53 µM]	0.0794µM*[quencher]
CCOC(=O)c1c(NC(=O)c2cc(-c3ccc(OC)cc3)on2)sc(C)c1C	·	-2.6%	-6.6%	5.8%
Oc1ccccc1Nc1nc(NCC2CCCO2)c2ccccc2n1 (centres undefined)	-6.9%	-8.2%	2.6%	-3.9%
CCCOc1ccc(NC(=O)CC2C(=O)N(c3ccc(C)cc3)C(=O)N2Cc2cccc(OC)c2)cc1 (centres undefined)	·	-3.0%	2.0%	-2.5%
COc1ccc(CN(CCC(c2ccc(F)cc2)C2CCOC(C)(C)C2)C(=O)c2ccco2)cc1 (centres undefined)	25.1µM*	-6.6%	-3.1%	-1.4%
COc1ccc(S(=O)(=O)N2CCC(C(=O)NC(C)c3ccccc3)CC2)cc1 (centres undefined)	·	-0.6%	-1.7%	-3.0%
CCCCNC(=O)c1ccc2nc(-c3ccco3)c(-c3ccco3)nc2c1	2.2%	15.8µM*	11.9%	-28.2%
CC(=O)c1ccc(NC(=O)c2ccc3nc(-c4ccco4)c(-c4ccco4)nc3c2)cc1	8.91µM*	15.8µM*	15.6%	?
COC(CC(=O)NNC(=S)Nc1ccccc1)OC	14.1µM*	1.3%	7.7%	-1.8%
COC(=O)c1ccccc1NC(=O)c1noc2c1CSc1ccccc1-2	·	-8.5%	3.7%	-1.1%
COCc1cc(C)nc(SCC(=O)Oc2ccccc2)c1C#N	-2.7%	-5.9%	7.6%	-3.0%
O=c1cc(-c2cccc(O)c2)oc2c(O)c(O)ccc12	4.47µM*	-0.9%	-1.0%	-9.2%
O=C(O)C(Cc1ccccc1)N1C(=O)/C(=C/C=C/c2ccco2)SC1=S (centres undefined)	2.82µM*	22.4µM*	27.0%	?
O=C(Nc1ccccc1)c1ccc2nc(-c3ccco3)c(-c3ccco3)nc2c1	0.9%	31.6µM*	-3.8%	-2.6%
O=S(=O)(Nc1ccc(-c2ccc(N3CCCCCC3)nn2)cc1)c1cccc(C(F)(F)F)c1	·	-9.7%	-10.3%	3162µM*[quencher]
